Data on eight molecules can be found in PubChem BioAssay (NCI).

Among the test systems are HCT-15 colon; HT29 colon; SNB-75 CNS; SNB-19 CNS; U251 CNS; PC-3 prostate; SK-MEL-5 melanoma; UACC-62 melanoma; LOX IMVI melanoma; SK-MEL-28 melanoma; SK-MEL-2 melanoma; EKVX NSCLC; UO-31 renal; TK-10 renal; ACHN renal; CAKI-1 renal; A498 renal; CCRF-CEM leukemia; MOLT-4 leukemia; SN12C renal.
What all share (experiment): NCI-60 one-dose screen, 48 h (100 = growth as untreated, 0 = no growth, -100 = all killed)
Common to all, as to settings: 10 µM unless noted

Molecules are shown by their SMILES. Compounds without any hit were thinned out: in the full panel of roughly 83,000, 20% have a hit.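 Cells were grown in 96-well plates and exposed to the test compound at a single concentration for 48 hours; results are reported as percent growth, with values below 10 considered active.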 A number with no mark means an inactive call. Calls of active or inactive are those of the source.

As to `Nc1ccccc1NC(=O)c1ccc(NC(=O)C/C=C/c2cccnc2)cn1`, the growth with HCT-15 colon was 21.4%; in the test with HT29 colon, 12.9%; in the test with SNB-75 CNS it was 29.4%; with SNB-19 CNS, 33.1%; in the test with U251 CNS it was 15.6%; in the test with PC-3 prostate, 31.6%. Also, the growth in the test with SK-MEL-5 melanoma is -75.9% (active); with UACC-62 melanoma, 0.71% (active); in the test with LOX IMVI melanoma, 1.78% (active); in the test on SK-MEL-28 melanoma, -34% (active); in the test on SK-MEL-2 melanoma it was 15.9%; in the test with EKVX NSCLC it was 52.9%. The growth in the test with UO-31 renal was 0.829% (active); with TK-10 renal, 17.4%; in the test on ACHN renal, 26.1%; with CAKI-1 renal it was 29.2%; in the test with A498 renal it was -35.3% (active); in the test on CCRF-CEM leukemia it was 15.8%. Besides, the growth in the test on MOLT-4 leukemia was 17.3%.
For the molecule `COc1cc2nc(Cl)nc(Nc3cccc(C4=Nc5c(N)nc(N)nc5NC(c5ccc(Cl)cc5)C4)c3)c2cc1OC` (configuration not stated), the growth in the test with HCT-15 colon is -7.82% (active); in the test on HT29 colon it was 3.99% (active); with SNB-75 CNS, 89.9%; in the test with SNB-19 CNS, 12.8%; with U251 CNS, -52.4% (active); in the test with PC-3 prostate, 62.8%. Moreover, the growth with SK-MEL-5 melanoma was 70.6%; with UACC-62 melanoma, 92%; in the test with LOX IMVI melanoma it was -52.3% (active); in the test on SK-MEL-28 melanoma it was 73.9%; in the test on SK-MEL-2 melanoma it was 76.9%; with SN12C renal, 73.7%. For the same molecule, the growth in the test on UO-31 renal is 89.9%; in the test with TK-10 renal it was 115%; in the test with ACHN renal, 102%; with CAKI-1 renal, 86.8%; in the test with A498 renal, 99.4%; with CCRF-CEM leukemia it was 3.94% (active). The growth in the test with MOLT-4 leukemia is 10%.
For `CS(=O)(=O)Nc1cc(-c2ccc3ncc(C#N)c(NCc4ccccc4)c3c2)cnc1Cl`, the growth in the test on HCT-15 colon is 8.19% (active); in the test on HT29 colon, 6.89% (active); with SNB-75 CNS, -36.7% (active); in the test on SNB-19 CNS, 7.25% (active); in the test with U251 CNS, 11.1%; in the test with PC-3 prostate it was -7.11% (active). Also, the growth is -95.3% (active) in the test on SK-MEL-5 melanoma; -28% (active) with UACC-62 melanoma; -32.6% (active) in the test on LOX IMVI melanoma; -7.57% (active) with SK-MEL-28 melanoma; -42.2% (active) with SK-MEL-2 melanoma; -20.1% (active) with EKVX NSCLC. The growth in the test with UO-31 renal is 1.63% (active); with TK-10 renal it was -25.2% (active); in the test with ACHN renal it was 5.99% (active); with CAKI-1 renal it was -27.7% (active); with MOLT-4 leukemia, -25.6% (active).
On to `O=C(NNc1nc2cc(F)ccc2n2c(CN3CCCC3)ccc12)c1cnccn1`, for which the growth in the test on HCT-15 colon was 23%; in the test on HT29 colon, 24%; in the test on SNB-75 CNS, 65%; in the test with SNB-19 CNS it was 25.2%; in the test on U251 CNS, 19.8%; in the test on PC-3 prostate, 21.4%. Besides, the growth was 22.3% with SK-MEL-5 melanoma; 17.9% in the test with UACC-62 melanoma; 3.56% (active) with LOX IMVI melanoma; 30.8% in the test on SK-MEL-28 melanoma; 46% in the test with SK-MEL-2 melanoma; 7.62% (active) in the test with EKVX NSCLC. Besides, the growth in the test on SN12C renal was 21%; in the test with UO-31 renal, 18.7%; in the test with TK-10 renal, 40.2%; in the test with ACHN renal, 13.3%; in the test with CCRF-CEM leukemia, 6.67% (active); in the test with MOLT-4 leukemia, 1.81% (active).
As to `CC(C)(C)n1cc(-c2ccnc(NCCCNS(=O)(=O)c3cccc(F)c3)n2)c(-c2ccc(Cl)c(O)c2)n1`, the growth was 89.6% in the test on HCT-15 colon; 94.8% in the test with HT29 colon; 110% in the test with SNB-75 CNS; 103% in the test on SNB-19 CNS; 106% in the test on U251 CNS; 67.5% in the test on PC-3 prostate. Also, the growth in the test on SK-MEL-5 melanoma is 95.5%; in the test on UACC-62 melanoma, 89.5%; with LOX IMVI melanoma it was 96.4%; in the test with SK-MEL-28 melanoma it was 95.4%; in the test on SK-MEL-2 melanoma, 98.4%; in the test on SN12C renal, 90.9%. Further, the growth is 101% in the test on UO-31 renal; 152% in the test on TK-10 renal; 97% in the test with ACHN renal; 95.8% with CAKI-1 renal; 91.4% in the test on A498 renal; 71.4% with CCRF-CEM leukemia. In the test on MOLT-4 leukemia, the growth is 77.4%.
Take `CCNC(=O)N1CCc2cc(OC)c(OCCc3ccc(OC)c(N)c3)cc2C1c1cc(C)c(C)cc1C` (configuration not stated): the growth is 14.7% with HCT-15 colon; 21.9% in the test with HT29 colon; 22.1% in the test with SNB-75 CNS; 34.6% with SNB-19 CNS; 28.4% in the test with U251 CNS; 36.7% in the test on PC-3 prostate. Moreover, the growth in the test with SK-MEL-5 melanoma was 27.7%; in the test on UACC-62 melanoma it was 23.1%; in the test with LOX IMVI melanoma, 7.03% (active); with SK-MEL-28 melanoma, 44.7%; with SK-MEL-2 melanoma it was 33.2%; in the test on EKVX NSCLC, 58.3%. Also, the growth in the test with UO-31 renal was 38.4%; in the test on TK-10 renal, 68%; with ACHN renal, 32.5%; in the test on CAKI-1 renal, 30.1%; in the test on A498 renal it was 20%; with CCRF-CEM leukemia, 46.7%. Further, the growth with MOLT-4 leukemia is 32.3%.
Consider `Nc1nc(Nc2ccccc2SSc2ccccc2Nc2nc(N)nc(-c3ccccc3)n2)nc(-c2ccccc2)n1`, for which the growth with HCT-15 colon was 48.5%; in the test on HT29 colon, 111%; in the test on SNB-75 CNS, 55.7%; in the test with SNB-19 CNS, 74.5%; in the test with U251 CNS, -22.7% (active); with PC-3 prostate, 42.9%. Besides, the growth with SK-MEL-5 melanoma was 89.2%; in the test on UACC-62 melanoma, 76.3%; in the test on LOX IMVI melanoma, -34.3% (active); in the test on SK-MEL-28 melanoma, 93.9%; in the test with SK-MEL-2 melanoma, 106%; in the test with SN12C renal, 77.8%. Moreover, the growth is -12.6% (active) in the test with UO-31 renal; 101% in the test on TK-10 renal; 55.8% with ACHN renal; 25.2% in the test on CAKI-1 renal; 78.7% with A498 renal; 50.7% in the test on MOLT-4 leukemia.
Consider `COc1cc(OC)c(/C=C/S(=O)(=O)Cc2ccc(OC)c(NC(=O)CCC(=O)NO)c2)c(OC)c1`, for which the growth in the test with HCT-15 colon is 8.57% (active); in the test with HT29 colon, 3.2% (active); with SNB-75 CNS it was 31.6%; with SNB-19 CNS, 23%; with U251 CNS, 14.6%; in the test with PC-3 prostate, 28.7%. Further, the growth in the test with SK-MEL-5 melanoma is -31.6% (active); in the test with UACC-62 melanoma, 13.8%; in the test with LOX IMVI melanoma, 10.4%; in the test with SK-MEL-28 melanoma it was 60%; in the test on SK-MEL-2 melanoma it was 46.6%; in the test on EKVX NSCLC, 36.1%. Further, the growth is 34.1% in the test on UO-31 renal; 64.4% with TK-10 renal; 28.1% with ACHN renal; 25.3% in the test on CAKI-1 renal; 11.5% in the test on CCRF-CEM leukemia; 17.2% with MOLT-4 leukemia.
